The nature of the experiment: MELAS cybrid and Rieske KO viability enhancers – cell-based, MELAS cybrids, Rieske KO mouse fibroblasts, CellTiter-Glo, primary screen (AID 1508586).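 Also: test concentration not given here; z relative to plate mean and SD of compound and empty wells.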 The conditions noted are these: Rieske KO mouse fibroblast survival, low glucose, CellTiter-Glo 72 h.
As for `COc1ccc2cc(-c3c(-c4ccncc4)nc(-c4ccc(S(C)=O)cc4)n3C)ccc2c1` (centres undefined), the z-score is -0.225.

For the compound `COc1ccc2cc(-c3c(-c4ccncc4)nc(-c4ccc(S(C)(=O)=O)cc4C)n3C)ccc2c1`, the z-score was -0.281.

On to `CN(C)CCCn1c(-c2nonc2N)nc2cnccc21`, for which the z-score was -0.298.

For `CN1CCC(n2cnc(-c3ccc(F)cc3)c2-c2ccnc(Nc3ccccc3)n2)CC1`, the z-score is -0.322.

Regarding `CCS(=O)(=O)c1ccc(OC)c(Nc2ncc(-c3cccc(-c4ccccc4F)c3)o2)c1`, the z-score is -0.444.

`COC(=O)Nc1nc2ccc(Oc3ccc(NC(=O)Nc4cccc(C(=O)O)c4)cc3)cc2[nH]1`: the z-score was -0.262.

In the case of `COC(=O)Nc1nc2ccc(S(=O)(=O)c3ccc(NC(=O)Nc4cc(C(F)(F)F)ccc4F)cc3)cc2[nH]1`, the z-score is -0.437.

Take `COc1c(C(N)=O)cc(-c2ccc(Cl)cc2)cc1-c1ccc(S(N)(=O)=O)cc1`: the z-score was 0.0436.

Take `CN(C)CCNC(=O)Nc1ccc(N(C)c2ccnc(Nc3ccc(CS(C)(=O)=O)cc3)n2)cc1`: the z-score was -0.109.

As to `FC(F)(F)c1cccc(-c2nn3ncccc3c2-c2ccnc(Nc3ccc4c(c3)OCCO4)n2)c1`, the z-score is -0.445.

Turning to `COc1cc(N2CCN(C(C)C)CC2)ccc1Nc1nc(Nc2cccc3ncccc23)c2cc[nH]c2n1`, the z-score was -0.0497.

Consider `NS(=O)(=O)c1ccc(NC2CC(c3cccc(O)c3)NN2)cc1` (centres undefined), for which the z-score is -0.281.

In the case of `COc1ccccc1-c1cc(/C=C2\C(=O)Nc3ncc(Br)cc32)cc(Br)c1O`, the z-score is -0.341.

As for `CS(=O)(=O)CCNCc1cc(-c2cc3c(Nc4ccc(OCc5cccc(F)c5)c(Cl)c4)ncnc3s2)cs1`, the z-score was -0.666.

For `CCCN1CCCC(c2ccc(Nc3nc(Nc4cc(F)ccc4C(N)=O)c4cc[nH]c4n3)c(OC)c2)C1` (centres undefined), the z-score is 4.23.

Regarding `COc1ccc2ncn(-c3cc(O[C@H](C)c4ccccc4C(F)(F)F)c(C(N)=O)s3)c2c1`, the z-score was found to be 0.29.

For `Nc1nc(-c2ccc(F)cc2)c(-c2ccc3ncccc3n2)s1`, the z-score amounted to 0.128.

With `Cc1ccc2[nH]c(O)c(N=Nc3ccc(S(N)(=O)=O)cc3)c2c1`, the z-score was -0.00523.

Regarding `O=S1CCN(Cc2ccc(-c3ccc4ncnc(Nc5ccc(OCc6ccccc6)c(Cl)c5)c4c3)o2)CC1`, the z-score was -0.081.

As to `CCn1c(-c2nonc2N)nc2c(C#CC(C)(C)O)ncc(OCC3CCNCC3)c21`, the z-score was -0.292.

With `COc1ccc2ncnc(Nc3ccc(OCc4ccccc4)cc3)c2c1`, the z-score is -0.262.

Regarding `COc1cc(/C=N/Nc2ncnc3c2cnn3C(C)C)ccc1O`, the z-score was determined as 1.02.

On to `COc1ccc(-c2ccncc2)cc1C(N)=O`, for which the z-score is -0.232.

Take `COc1ccc(-c2coc3ncnc(N)c23)cc1`: the z-score was -0.245.

Consider `CCNC(=O)O[C@H]1CN[C@H](C#Cc2cc3ncnc(Nc4ccc(OCc5cccc(F)c5)c(Cl)c4)c3s2)C1`, for which the z-score was -0.264.

On to `Fc1ccc(Nc2nccc(-c3c(-c4ccc(C(F)(F)F)cc4)nn4ncccc34)n2)cc1F`, for which the z-score was -0.174.

`CCn1c(-c2nonc2N)nc2c(C#CC(C)(C)O)nc(OC[C@H](N)c3ccccc3)cc21`: the z-score worked out at 0.135.

Regarding `Cc1nnc(-c2ccc(C)c(-c3ccc(C(=O)Nc4cccc(C#N)c4)cc3)c2)o1`, the z-score is -0.283.

For `Oc1cccc(-c2nc(-c3ccccc3)[nH]c2-c2ccncc2)c1`, the z-score is -0.653.

With `COc1ccc(-c2cc3c(N)ncnc3o2)cc1`, the z-score was determined as 0.359.

For the compound `NS(=O)(=O)c1ccc(N=Nc2c(O)[nH]c3ccc(-c4cnco4)cc23)cc1`, the z-score was -0.0502.

Regarding `NS(=O)(=O)c1cccc(-c2ccc3c(NC(=O)C4CC4)n[nH]c3c2)c1`, the z-score was -0.475.

Consider `COc1cc(N2CCN(C(C)C)CC2)ccc1Nc1nc(Nc2ccc(F)cc2C(N)=O)c2cc[nH]c2n1`, for which the z-score is 7.03.

As for `CC(C)=Cc1cccc2[nH]c(O)c(N=Nc3ccc(S(N)(=O)=O)cc3)c12`, the z-score came out at 0.0676.

With `Cc1ccc2c(-c3ccnc(Nc4ccccc4)n3)c(-c3ccc(F)cc3)nn2n1`, the z-score is -0.16.

`Cc1c2ccc(N(C)c3ccnc(Nc4cccc(S(N)(=O)=O)c4)n3)cc2nn1C`: the z-score is -0.151.

For `CNC(=O)c1cncc(/C=C/c2ccccc2Cl)c1`, the z-score is -0.00226.

Consider `COc1cc2ncnc(Nc3ccc(C)c(O)c3)c2cc1OC`, for which the z-score is -0.31.

As to `CC(C)c1ccc2c(N=Nc3ccc(S(N)(=O)=O)cc3)c(O)[nH]c2c1`, the z-score is -0.254.
